MITF inh: blocks human microphthalmia-associated transcription factor | inhibition, % at 2.6 µM | O75030 | AlphaScreen MITF homodimerization, bead proximity signal | 650,000 compounds, 0.91% hits | AID 1259374; in the data active = inhibition above about 50%;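 also: 0% = vehicle wells with protein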
TEAD-YAP block: TEAD-YAP interaction inhibition; HEK-TIYL cells, TEAD-Gal4/YAP UAS-luciferase luminescence; inhibition, % at 9.12 µM; 640,000 compounds, 1.4% hits; in the data active = inhibition above about 32%;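 also: 0% = median of test compound wells and 100% = reference inhibitor wells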
FBW7 activator: activators of human E3 ligase FBW7; Q969H0; AlphaScreen FBW7–phospho-cyclin E peptide binding, activator screen; normalized activity (activation), % at 26.1 µM; 650,000 compounds, 0.13% hits; AID 1259310; in the data active = normalized activity above about 1.9%;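 also: purified mutant Fbw7 with reduced substrate affinity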
GPR151 ag: activators of human GPR151. Q8TDV0. activation, % at 11.2 µM. 650,000 compounds, 1% hits. PathHunter beta-arrestin GPR151 cells, luminescence. AID 1508602; in the data active = activation above about 4.9%;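 also: 0% = median of compound wells and 100% = cells with positive control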
Target sequence (Q8TDV0 whole entry, looked up): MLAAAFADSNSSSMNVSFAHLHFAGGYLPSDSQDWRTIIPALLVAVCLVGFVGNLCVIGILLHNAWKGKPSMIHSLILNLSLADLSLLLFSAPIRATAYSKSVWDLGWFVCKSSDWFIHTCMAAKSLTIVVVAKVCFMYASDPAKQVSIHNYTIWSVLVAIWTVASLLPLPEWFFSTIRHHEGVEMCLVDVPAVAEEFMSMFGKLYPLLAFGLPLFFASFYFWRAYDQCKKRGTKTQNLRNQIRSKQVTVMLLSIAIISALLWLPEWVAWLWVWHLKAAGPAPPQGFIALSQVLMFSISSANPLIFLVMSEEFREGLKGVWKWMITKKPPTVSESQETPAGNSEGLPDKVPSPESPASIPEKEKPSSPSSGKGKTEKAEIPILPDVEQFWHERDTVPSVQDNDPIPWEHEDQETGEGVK
Active calls of the source: *; x = not tested or not shown; ! = not active in a repeat. A selection: hits, their analogues and other compounds. The true share with any hit is near 3.5%.

SMILES | MITF inh | TEAD-YAP block | FBW7 activator | GPR151 ag
C1=CC2c3ccccc3NC(c3cccnc3)C2C1 (configuration not stated) | 17 | 3 | 1 | -1
C[C@]12CC[C@H](O)C[C@H]1CC[C@@H]1[C@@H]2CC[C@]2(C)[C@@H](C3=CC(=O)OC3)[C@@H](O)C[C@]12O | 22 | 95* | 0 | -1
CC[C@@]1(O)C(=O)OCc2c1cc1n(c2=O)Cc2cc3ccccc3nc2-1 | 8 | 76* | 0 | 0
O=C(Nc1ccncc1)C(=O)c1cn(Cc2ccc(Cl)cc2)c2ccccc12 | 8 | 45* | 0 | -1
COc1ccc2c(c1)[nH]c1c(C)nccc12 | -9 | 85*! | 0 | 0
CC(=O)O[C@H]1C[C@H](O[C@H]2[C@@H](O)C[C@H](O[C@H]3[C@@H](O)C[C@H](O[C@H]4CC[C@@]5(C)C(CCC6C5C[C@@H](O)[C@]5(C)[C@@H](C7=CC(=O)OC7)CC[C@]65O)C4)O[C@@H]3C)O[C@@H]2C)O[C@H](C)[C@H]1O[C@@H]1O[C@H](CO)[C@@H](O)[C@H](O)[C@H]1O (some centres not stated) | 16 | 100* | 0 | 2
Cc1ccc(/C=C2/C(=O)NC(=O)N(C)C2=O)cc1 | -1 | -6 | 0 | 0
CCn1nc(/C=C/c2ccccc2)nc2c(=O)n(C)c(=O)nc1-2 | 6 | 33* | -2 | -6
CN1CC=C(c2noc(CCC(=O)Nc3cccc(Cl)c3)n2)CC1 | 36 | 11 | 1.9* | -1
COc1ccc(N=C2SCCCN2C)c(OC)c1 | 19 | -6 | 0 | 0
N#CC(C#N)=Cc1ccc(O)c(O)c1 | 74*! | 8 | 0 | -1
CCN(CC)CCSc1nc2ccccc2c(=O)n1-c1ccc(OC)cc1 | 10 | 2 | 0 | -2
Cc1ccc2onc(CC(=O)N3CCN(Cc4ccccc4)CC3)c2c1 | 0 | -15 | 0 | 1
COc1ccc(C[C@H]2NC[C@H](O)[C@H]2OC(C)=O)cc1 | -4 | 103* | 0 | 4
O=c1[nH]c(O)c(N=Nc2ccc3c(c2)OCCO3)c(=O)[nH]1 | 48 | 62* | 0 | -4
O=[N+]([O-])c1ccc(N2CCNCC2)cc1NCCO | 3 | -25 | 0 | 0
O=C1NC(=O)C(=Cc2ccc(Br)o2)C(=O)N1 | 63* | -1 | 0 | 2
CCN1CCN(Cc2cccc(F)c2)CC1 | -1 | 6 | 0 | -2
COc1cccc(-n2c(-c3ccc(C)cc3)nc3ccccc3c2=O)c1 | 0 | -14 | 0 | -2
Fc1ccc(F)c(CN2CCN(Cc3ccccc3)CC2)c1 | -2 | -2 | 0 | 4
O=C1C=CC(=O)c2c(O)cccc21 | 108* | 2 | 0 | 0
O=C1CCP(=S)(c2ccccc2)CC1 | 17 | 5 | 0 | 1
COc1cc(C)c(/C=C/[N+](=O)[O-])cc1C(C)C | -9 | 37* | 0 | 0
COc1ccccc1CN1CCN(Cc2ccccc2F)CC1 | 46 | -4 | 1 | 0
Cc1ccc(N2C(=O)NC(=O)/C(=C/c3ccc([N+](=O)[O-])o3)C2=O)cc1 | 70* | 0 | 0 | 0
SMILES | MITF inh | TEAD-YAP block | FBW7 activator | GPR151 ag
O=C(Nc1ccccc1)N1CNC(=N[N+](=O)[O-])NC1 | -3 | -4 | 0 | 3
O=C1NC(=S)NC(=O)C1=Cc1ccc([N+](=O)[O-])cc1 | -4 | 1 | 0 | 2
NC(=O)CP(=S)(c1ccccc1)c1ccccc1 | 5 | -4 | 0 | 0
CN(C)[C@@H]1C(=O)C(C(N)=O)=C(O)[C@@]2(O)C(=O)C3=C(O)c4c(O)ccc(Cl)c4[C@@](C)(O)[C@H]3C[C@@H]12 | -5 | -13 | 0 | -1
Cc1ccc(C2=NCC(=O)N(CCN3CCOCC3)c3sc(C)c(C)c32)cc1 | -7 | 1 | 0 | 0
COc1ccc(OC)c(CNCCc2c[nH]c3ccccc23)c1 | 65* | -1 | 0 | -1
O=[N+]([O-])c1c(Cl)cc(Cl)c2nonc12 | 7 | 2 | 0 | 2
COc1ccc(C2(CN)CCCC2)cc1 | 0 | 1 | 0 | 0
Cc1ccc(N2C(=O)/C(=C\C=C\c3ccco3)C(=O)NC2=S)cc1 | 59* | -1 | 0 | -1
c1ccc(C2=NN(c3ccccc3)N(c3ccccc3)N2)cc1 | -9 | 76* | 0 | 4
COc1ccc(OC)c(C2=NCC(=O)Nc3c2oc2ccccc32)c1 | -4 | 52* | 0 | 1
COc1cc(NC(=O)CN2C(=O)C(C)N=C(c3ccccc3)c3ccccc32)cc(OC)c1 (configuration not stated) | 5 | 37* | 0 | 0
O=C(c1ccccc1Cl)c1cc(Cl)ccc1NC(=O)C12CC3CC(CC(C3)C1)C2 | 2 | -2 | 0 | 0
CNC(=O)Oc1cc([N+](=O)[O-])cc2cccnc12 | 96* | 74* | -1 | -1
COc1ccccc1-n1c(/C=C/c2ccc(N(C)C)cc2)nc2ccccc2c1=O | -16 | -12 | 2.3* | 0
CCN1CCN(c2ncnc(N)c2[N+](=O)[O-])CC1 | 9 | 7 | 0 | 0
CCOc1cc(CN2CCN(c3ccccc3F)CC2)ccc1O | 30 | -2 | 0 | -2
C[C@H]1CCC/C=C/C2C[C@H](O)C[C@H]2[C@H](O)/C=C/C(=O)O1 (some centres not stated) | 3 | x | 2.1* | 2
CCOC(=O)C1C2NC(=S)N(c3ccc(C)cc3)C1(C)Oc1c(Cl)cc(Cl)cc12 (configuration not stated) | 6 | 63* | 0 | 0
COc1ccc(N2CCN(Cc3ccc(N(C)C)cc3)CC2)cc1 | 71* | 2 | -1 | -1
C1CCC(NCC2COC3(CCCCC3)O2)CC1 (configuration not stated) | 0 | 11 | 0 | 0
Cc1ccc(Cl)cc1-n1c(/C=C\c2ccc(F)c(F)c2)nc2ccccc2c1=O | 7 | 2 | 0 | 0
O=C(O)COc1ccccc1/C=C1\C(=O)NC(=O)N(c2ccc(O)cc2)C1=O | 75* | 6 | 0 | 0
CCOC(=O)C1C2NC(=S)N(c3ccc(Br)cc3)C1(C)Oc1ccc(OC)cc12 (configuration not stated) | 17 | 63* | 0 | -1
Cc1ccc(-n2c(/C=C/c3ccccc3Br)nc3ccccc3c2=O)cc1 | -8 | 51* | 0 | 0
CC1(C)C(c2ccccn2)=[N+]([O-])C(c2cccnc2)N1O (configuration not stated) | 24 | 5 | 0 | -1
CCc1ccc(CN2CCN(Cc3cccc(C)c3)CC2)cc1 | 39 | -8 | 0 | 0
CCN1CCC(O)(c2ccccc2)C(C(=O)c2ccccc2)C1 (configuration not stated) | 9 | 4 | 2.0* | -1
Cc1nn(C)c(C(=O)Nc2ccc3c(C(F)(F)F)cc(=O)oc3c2)c1[N+](=O)[O-] | 8 | 5 | 0 | 1
CNC(=O)C1CN(CCc2c[nH]c3ccccc23)CCN1S(C)(=O)=O (configuration not stated) | -2 | -5 | 0 | 1
